# GIRK2 act: activators of NPY4-receptor-primed GIRK2 channels, summary, cell-based, HEK293, thallium flux; 34,000 tested, under 10 active; HEK293 GIRK2/NPY4 cells, thallium flux fluorescence; activation (% efficacy), % for hits at 37.5 µM;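 active = primary screen hit, no activity in plain HEK293 cells, and in GIRK2-only cells above 5% efficacy rising with concentration; inactive = the rest, including fluorescent compounds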;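 also: efficacy is normalized control-subtracted fluorescence 15 s after thallium addition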
# Target sequence (P48051 whole entry, looked up): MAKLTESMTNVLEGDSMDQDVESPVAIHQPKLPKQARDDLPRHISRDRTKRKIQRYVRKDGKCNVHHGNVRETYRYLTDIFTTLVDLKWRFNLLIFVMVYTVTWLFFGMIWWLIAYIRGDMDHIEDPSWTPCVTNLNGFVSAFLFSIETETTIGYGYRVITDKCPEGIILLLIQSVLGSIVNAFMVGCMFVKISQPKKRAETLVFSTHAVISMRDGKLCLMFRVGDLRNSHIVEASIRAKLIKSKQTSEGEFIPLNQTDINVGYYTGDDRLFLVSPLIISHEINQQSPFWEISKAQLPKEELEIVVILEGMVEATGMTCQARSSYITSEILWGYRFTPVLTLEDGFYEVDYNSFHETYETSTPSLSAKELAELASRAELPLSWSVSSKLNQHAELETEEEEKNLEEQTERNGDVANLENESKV
# GluA2 TARP mod: modulators of GluA2-stargazin AMPA receptor complexes, primary screen, cell-based, membrane potential dye; HEK293 GluA2+stargazin, membrane potential dye (FDSS), glutamate EC50; hits were called plate by plate, in both directions; 40,000 tested, 3.5% active; calls only at 30 µM; Voltage-dependent calcium channel gamma-2 subunit (Mus musculus) + Glutamate receptor 2 …; AID 1259245, 2017;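 active = any of four per-well response measures lying three or more SD from its plate-wide compound average, in either direction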
# * = called active by the depositor; i = inactive; nt = no result given; + = active, no number; ! = repeats disagree. The entries come from a sample that favours hits as a whole.
SMILES,GIRK2 act,GluA2 TARP mod
Cc1cc(C(=O)NCC2(O)CCCC2)no1,i,i
C=CCN1CC(c2nc3ccccc3n2Cc2ccc(C(C)C)cc2)CC1=O (centres undefined),nt,i
Cc1ccc(OCC(O)Cn2c(N3CCC(C)CC3)nc3c2c(=O)n(C)c(=O)n3C)cc1C (centres undefined),nt,i
CC(c1ccccc1)n1c(C2CC(=O)N(c3ccccc3)C2)nc2ccccc21 (centres undefined),nt,i
CC(C)(C)c1cc(NC(=O)CSCc2ccccc2)n(CCO)n1,i,+
Cn1c(=O)[nH]c(=O)c2c1nc(N1CCOCC1)n2CCCn1c(N2CCOCC2)nc2c1c(=O)[nH]c(=O)n2C,nt,i
Nc1ccc2c3c(cccc13)C(=O)N(c1ccccc1)C2=O,nt,+
COc1cc(C)ccc1OCC(=O)N1CCN(c2ccc3nncn3n2)CC1,i,i
O=S(=O)(N1CCOCC1)n1nnc2ccccc21,i,i
COC(=O)c1ccc(C(=O)NCC(c2ccccc2Cl)N(C)C)cc1 (centres undefined),i,i
CC(C)(C)NC(=O)N1CCN(c2cc(N3CCOCC3)ncn2)CC1,i,+
COc1ccccc1N1CCN(C(=O)C2(c3ccc(F)cc3)CC2)CC1,i,nt
COc1cc(S(=O)(=O)Nc2cc(Cl)ccc2O)c(OC)cc1C,i,i
COCC(=O)Nc1cc(-c2cn3nc(OC)ccc3n2)ccc1Cl,i,nt
COc1ccc(S(=O)(=O)N2CCCc3cc(NC(=O)c4cc(C)on4)ccc32)cc1,i,i
COc1ccc(CC(=O)Nc2ccc(CC(=O)N3CCCC3)cc2)cc1,i,i
Cc1ccc(N2C(=O)CCS2(=O)=O)cc1S(=O)(=O)NCCc1c[nH]c2ccccc12,i,i
COc1cc(OC)cc(C(=O)N2CCN(Cc3nnnn3-c3ccc(F)c(F)c3)CC2)c1,i,i
O=C(CCCSc1ccc(NC(=O)C2CC2)nn1)NCc1cccs1,i,i
COCCNc1nc2c(S(=O)(=O)c3ccccc3)nnn2c2ccc(Cl)cc12,i,i
Cc1ccc(OCCCC(=O)Nc2ccc3c(c2)OCO3)c(C)c1,i,i
COC(=O)NCCc1nc2ccccc2n1Cc1c(F)cccc1Cl,nt,+
O=C1CN(c2ccccc2NC(=O)NCc2cccc3ccccc23)CCN1,i,i
CCC(=O)Nc1sc(SCC(N)=O)nc1-c1ccccc1,i,i
CC1=CC(=C(C#N)C#N)C=C(C)O1,i,i
SMILES,GIRK2 act,GluA2 TARP mod
O=C(/C=C/c1ccc2c(c1)OCO2)NCC1CCN(C(=O)c2cc3ccccc3o2)CC1,i,+
O=C(Cc1cccs1)N1CCN(c2ccccn2)CC1,nt,i
CSc1ncccc1C(=O)NCC(O)c1ccc(C(F)(F)F)cc1 (centres undefined),i,nt
CN1C(=O)CCc2cc(NS(=O)(=O)c3ccc(OC(F)(F)F)cc3)ccc21,i,i
CC1CCN(CC(O)COCCOc2ccc(C(C)C)cc2)CC1 (centres undefined),i,nt
CCc1nc(N2CCN(C)CC2)c2oc3ccccc3c2n1,i,+
COc1ccc(CCS(=O)(=O)NCC2CCN(C3CCCC3)CC2)cc1,i,+
CCOc1ccc2ccccc2c1C(=O)NCC(c1cccs1)N1CCOCC1 (centres undefined),i,+
O=C1COc2ccccc2N1Cc1nc(-c2cccs2)no1,i,i
O=C(NCc1cccs1)c1coc(NC(=O)c2ccco2)n1,i,+
COc1ccc(C2(CNC(=O)C3CCN(S(C)(=O)=O)CC3)CCCC2)cc1,i,+
CCOC(=O)CNC(=O)CSc1ccnc2c1c(=O)n(C)c(=O)n2C,i,i
CCOC(=O)c1ccccc1NC(=O)CSc1c(CC(C)C)cnc2c1c(=O)n(C)c(=O)n2C,nt,+
c1ccn2cc(CSc3cc(N4CCOCC4)ncn3)nc2c1,i,+
C=CCN1CC(c2nc3ccccc3n2Cc2ccc(Cl)cc2)CC1=O (centres undefined),nt,+
Cc1cc(C)n(-c2cc(N3CCCC(C(=O)NCc4ccc5c(c4)OCO5)C3)ncn2)n1 (centres undefined),i,i
COc1ccc(S(=O)(=O)NCC2CCN(c3ncccn3)CC2)c(C)c1,i,i
CC(=O)c1ccc(N2CCN(C(=O)c3ccc4c(=O)n5c(nc4c3)SCC5)CC2)cc1,i,i
COc1ccccc1Cc1noc(C2CN(C(=O)C3CC=CCC3)C2)n1 (centres undefined),i,nt
CCNc1cc(C)nc(N2CCN(C(=O)COc3ccccc3)CC2)n1,i,i
Cc1ccccc1NC(=O)Cc1csc(SCC(=O)c2ccccc2)n1,i,nt
O=S(=O)(NCC(O)c1ccc(C(F)(F)F)cc1)c1ccc2c(c1)OCCO2 (centres undefined),i,i
Cc1nnsc1C(=O)Nc1ccc2c(c1)N(C(=O)C1CC1)CC2,i,i
COc1cc([N+](=O)[O-])cc2cc(C(=O)NC(C)c3ccccc3)c(=O)oc12 (centres undefined),i,i
O=C(NCc1ccccc1Cl)C(=O)NCC1CCN(C(=O)COc2ccccc2)CC1,i,i
SMILES,GIRK2 act,GluA2 TARP mod
Nc1nc(SCC(=O)Nc2ccccc2)ncc1S(=O)(=O)c1ccc(Cl)s1,i,+
COc1ccc(NC(=O)C(=O)NCC(c2cccc3ccccc23)N2CCCC2)cc1 (centres undefined),i,nt
COc1ccc(NC(=O)Cn2nc(SC)c(S(=O)(=O)c3ccccc3)c2N)c(OC)c1,nt,+
O=S(=O)(NCCOc1ccc(-c2ccc(F)cc2)nn1)c1ccc(Cl)cc1,i,i
Cc1ccc(NC(=O)Cn2c(C)nc3c(sc4ccccc43)c2=O)cc1Cl,i,nt
COc1ccc(Cc2nc3ccccc3n2CC(=O)N2CCCCCC2)cc1OC,i,i
CSc1ccccc1NC(=O)C(=O)NCC1CCN(C2CCCC2)CC1,i,+
Cc1cc(C)cc(C(=O)N2CCN(c3nc(C)cc(N4CCCCC4)n3)CC2)c1,nt,i
CC(C)Sc1cccc(C(=O)Nc2sccc2C#N)c1,nt,+
CC(=O)N1CC(C(=O)Nc2cc(C(C)(C)C)no2)C1,i,i
COc1ccc(CNC(=O)NCc2cnn3ccccc23)cc1OC,i,nt
NC(=O)c1ccc(NC(=O)Cn2cnc(-c3ccccc3)cc2=O)cc1,i,i
CCOc1ccc2ccccc2c1C(=O)NCC(c1cccs1)N(C)C (centres undefined),i,+
O=C(NCCN1CCOCC1)C(=O)Nc1ccc(F)c([N+](=O)[O-])c1,i,i
Cc1cc(NC(=O)c2ccc(N3CCCCC3)nn2)on1,i,+
CC(C(=O)N1CCN(c2cccc(Cl)c2)CC1)c1ccc([N+](=O)[O-])cc1 (centres undefined),nt,+
Cc1cc(=O)[nH]c(-n2nc(C)c(CCC(=O)N3CCN(C)CC3)c2C)n1,i,i
CCc1ccc(OCCOCC(O)CN2CCN(Cc3ccc4c(c3)OCO4)CC2)cc1 (centres undefined),nt,+

# From PubChem BioAssay
